Test results as given in PubChem BioAssay.

Assay: compounds binding Alexa647 anti-His antibody – biochemical, small-molecule microarray, 635 nm fluorescence, artefact control for SMM control protein annotation, primary screen (AID 1128);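 note: score merges feature fluorescence with signal-to-noise for each printed compound spot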
Conditions: higher = more signal
Work on `COC(=O)C[C@H]1O[C@@H](CCc2ccccc2)[C@@H](C)[C@@H]1[Si](C)(C)c1ccc(OC)cc1` yielded a composite z-score of -0.608. In the case of `CC(=CC1CCCCC1)[C@@H](NC(=O)c1cccnc1)c1ccc(-c2ccccc2)cc1`, the composite z-score was 0.219. Work on `[N-]=[N+]=Nc1ccccc1C[C@]1(C(=O)NCC(O)CO)N=C(c2ccc(OCCCO)cc2)O[C@H]1c1ccccc1` (stereo not given in full) yielded a composite z-score of 1.91. Work on `COCC(=C=CC[C@H](O)c1cccc(OCCO)c1)CCO` yielded a composite z-score of -0.115. Work on `COC(=O)[C@H](Cc1ccccc1)N[C@H](/C=C/C1CC1)[C@@H](O)Cc1ccccc1` yielded a composite z-score of -0.174. `C=CCOC(=O)[C@H]1[C@@H]2C(=O)O[C@@H](c3ccccc3)[C@@H](c3ccccc3)N2[C@@H](c2ccc(OCCOC(=O)[C@@H]3C[C@@H]4C(=O)N5CCC[C@H]5C(=O)N4[C@@H]3c3cccc(OCCO)c3)cc2)[C@]12C(=O)Nc1ccc(I)cc12` showed a composite z-score of 1.55. For `COCC(=C=CC[C@@H](O)c1ccc(OCCO)cc1)C[C@@H](O)c1ccccn1`, the composite z-score was 2.32. Molecule `COc1ccc([Si](C)(C)[C@@H]2[C@@H](CCO)O[C@]3(C(=O)N(Cc4cccc(N5CCOC5=O)c4)c4ccccc43)[C@H]2C)cc1` has a composite z-score of 0.0657. `[N-]=[N+]=Nc1ccccc1[C@H]1OC(c2ccc(OCCCO)cc2)=N[C@@]1(Cc1ccccc1)C(=O)N1CCOCC1` showed a composite z-score of 2.22. In the case of `CN1C(=O)C2C=CC(C(O)C=Cc3ccc([N+](=O)[O-])cc3)N(Nc3ccccc3)C2C1=O` (stereo not given), the composite z-score was 1.26. `C#CCOc1ccc(C[C@@H](C(=O)OC)N(CC#C)[C@@H](/C=C/C2CC2)[C@H](O)Cc2ccccc2)cc1` gave a composite z-score of 0.135. Work on `O=C(NCc1ccccc1)[C@@H]1c2ccccc2C(=O)N(C2Cc3ccccc3C2)[C@H]1c1ccc(CO)cc1` yielded a composite z-score of 0.526. With `COC(=O)c1c2oc(c1C(=O)OC)C(=O)NC1(CCCCC1)c1cn(nn1)C[C@H](Cc1ccccc1)NC(=O)N[C@H](CO)CC2` the composite z-score was 0.842. Work on `CCCCCCc1nc(-c2ccc(-c3ccc(Cl)c(Cl)c3)o2)cc2c1[Si](C(C)C)(C(C)C)O[C@H]2c1ccccc1` yielded a composite z-score of -0.403. For `COCCOC(=O)N1C(=O)[C@@]2(c3cc(C#CC4(O)CCCCCC4)ccc31)[C@H](C(=O)Nc1nc3ccccc3s1)[C@H]1C(=O)O[C@H](c3ccccc3)[C@H](c3ccccc3)N1[C@@H]2c1ccc(OCCO)cc1`, the composite z-score was 0.553. Work on `COC(=O)[C@@]1(Cc2ccc(OC)cc2)[C@H]2c3cc(C(=O)N4CCCC4)n(CCCNc4ncc(C(F)(F)F)cc4Cl)c3C[C@H]2CN1C(=O)c1ccccc1` yielded a composite z-score of 2.65. In the case of `COC(=O)[C@@]1(Cc2ccc(OC)cc2)[C@H]2c3cc(C(=O)N4CCCC4)n(CCc4ccc(O)c(O)c4)c3C[C@H]2CN1C(=O)c1ccccc1`, the composite z-score was 2.44. With `Cc1c(NC(=O)/C(C#N)=C/c2cccc([N+](=O)[O-])c2)c(=O)n(-c2ccccc2)n1C` the composite z-score was 0.551. For `C[N+](C)(C)CCCC[C@@H]1NC(=O)[C@@H]2C[C@H](C(=O)NCCCCCCNC(=O)CS)[C@H](c3ccc(O)cc3)N2C1=O`, the composite z-score was 0.271. For `COC(=O)[C@@]1(Cc2ccccc2)[C@H]2c3cc(C(=O)N4CCCC4)n(Cc4ccc(O)c(OC)c4)c3C[C@H]2CN1C(=O)c1ccccc1`, the composite z-score was 0.882. `O=C1O[C@@H](c2ccccc2)[C@@H](c2ccccc2)N2[C@@H](c3ccccc3OCCO)[C@]3(C(=O)Nc4ccccc43)[C@@H](C(=O)O)[C@H]12` gave a composite z-score of 0.969. For `CCCNC(=O)[C@@H]1c2ccccc2C(=O)N(Cc2ccccc2OC)[C@H]1c1ccc(CO)cc1`, the composite z-score was 2.08. For `CC[C@@H]1C=C(C(=O)O)[C@H](c2ccc(C)cc2)N1S(=O)(=O)c1ccc(C)cc1`, the composite z-score was -0.479. In the case of `O=C1O[C@H](c2ccccc2)[C@H](c2ccccc2)N2[C@H]1[C@@H](C(=O)NC[C@H](O)c1ccccc1)[C@]1(C(=O)Nc3ccccc31)[C@H]2c1ccc(O)cc1`, the composite z-score was 0.885. For `Cc1ccc(S[C@]2(C(=O)NCC(C)C)CC(=O)N(Cc3cc(C(F)(F)F)cc(C(F)(F)F)c3)[C@@H]2c2ccc(CO)cc2)cc1`, the composite z-score was 0.63. Work on `COCCOC(=O)N1C(=O)[C@@]2(c3cc(C#CC4=CCCCC4)ccc31)[C@H](c1ccc(OCCO)cc1)N1[C@H](c3ccccc3)[C@H](c3ccccc3)OC(=O)[C@H]1[C@@H]2C(=O)N1CCc2cc(OC)c(OC)cc2C1` yielded a composite z-score of 0.936. For `COc1ccccc1CN1C(=O)c2ccccc2[C@@H](C(=O)NCc2ccccc2)[C@@H]1c1ccc(CO)cc1`, the composite z-score was 1.99. In the case of `COCCOC(=O)N1C(=O)[C@@]2(c3ccccc31)[C@H](C(N)=O)[C@H]1C(=O)O[C@H](c3ccccc3)[C@H](c3ccccc3)N1[C@@H]2c1ccc(O)cc1`, the composite z-score was 0.142. `C=C(/C(=C/C[C@H](OC(C)=O)c1ccc(OCCO)cc1)c1cc(C(=O)OC)ccc1OC)C(C)C` gave a composite z-score of 1.16. `COCCCNC(=O)[C@@]1(Sc2ccc(C)cc2)CC(=O)N(Cc2ccccc2Cl)[C@@H]1c1ccc(CO)cc1` gave a composite z-score of 0.225. `O=C(O)[C@H](Cc1ccccc1)n1cc(-c2ccccc2)nn1` showed a composite z-score of 0.347. Molecule `CC(C)[Si](C#CCCCC#N)(Oc1ccccc1Br)C(C)C` has a composite z-score of 0.259. `C=CC1c2cc(O)c(OC)cc2CCN1Cc1cccc(OC(F)(F)F)c1` (stereo not given) gave a composite z-score of 1.33. In the case of `O=C1OCCC=C[C@H]2OC34C=CCN(Cn5nnc6ccccc65)C(=O)[C@H]3N(CCO)C(=O)[C@@H]4C12` (stereo not given in full), the composite z-score was -0.459. `CC(C)[Si](C#C[Si](C(C)C)(C(C)C)C(C)C)(O[C@H](C)c1cn(Cc2ccccc2)nn1)C(C)C` showed a composite z-score of 0.386.
